Data as given in PMC5540273 (PLoS ONE, 2017).

Columns and labels:
Details in all cases: concentration: 1 μM, replicates: in singlicate; n = 1
YANK2 = tested on: T1, YANK2
T1 construct: gene STK32B

YANK3 = tested on: T2, YANK3
T2 construct: gene STK32C

YES = tested on: T3, YES
T3 construct: gene YES1

YSK1 = tested on: T4, YSK1
T4 construct: gene STK25

YSK4 = tested on: T5, YSK4
T5 construct: gene MAP3K19

ZAK = tested on: ZAK
ZAP70 = tested on: ZAP70
p38-alpha = tested on: T6, p38-alpha
T6 construct: gene MAPK14

p38-beta = tested on: T7, p38-beta
T7 construct: gene MAPK11

p38-delta = tested on: p38-delta
p38-gamma = tested on: T8, p38-gamma
T8 construct: gene MAPK12
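Further: KINOMEscan kinase panel screen.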

Structure (SMILES)	%Inh (YANK2)	%Inh (YANK3)	%Inh (YES)	%Inh (YSK1)	%Inh (YSK4)	%Inh (ZAK)	%Inh (ZAP70)	%Inh (p38-alpha)	%Inh (p38-beta)	%Inh (p38-delta)	%Inh (p38-gamma)
O=C1NC(=O)C(c2ccc(Cl)cc2)=C1Nc1ccc(O)cc1 [SB-340867]	0%	0%	0%	8%	10%	22%	0%	0%	0%	0%	0%
COc1ccc(CSc2nnc(-c3ccc4ncsc4c3)o2)cc1C(F)(F)F	11%	0%	0%	11%	70%	0%	11%	0%	10%	0%	0%
CS(=O)(=O)Cc1ccc(Nc2nccc(-c3c(-c4cccc(NC(=O)C5CCCCC5)c4)nn4ncccc34)n2)cc1 [GSK350559]	13%	3%	36%	0%	16%	15%	22%	2%	6%	0%	43%
CS(=O)(=O)CCNCc1nc(-c2ccc3ncnc(Nc4ccc5c(cnn5Cc5ccccc5)c4)c3c2)cs1.Cl.Cl [GW569716]	0%	0%	21%	0%	36%	0%	0%	4%	0%	18%	0%
Cc1ccc(NC(=O)c2ccc(Cl)cc2)cc1-c1ccc(C(=O)Nc2ccncc2)cc1 [GSK1398467]	10%	17%	18%	0%	40%	17%	6%	65%	29%	27%	0%
O=C(Nc1n[nH]c2nc(-c3ccco3)c(Br)cc12)C1CCN(Cc2ccccc2)C1.O=C(O)[C@H](O)[C@@H](O)C(=O)O (stereo not drawn) [SB-742034]	9%	0%	12%	0%	56%	0%	35%	13%	15%	7%	20%
CNC(=O)c1ccc(C)c(-n2c(C)cc(OCc3ccc(F)cc3F)c(Br)c2=O)c1	0%	0%	0%	0%	0%	0%	0%		94.5%	0%	0%
COc1ccc(CSc2nnc(-c3ccc4nccn4c3)o2)cc1C(F)(F)F	8%	0%	0%	14%	92.3%	0%	0%	4%	21%	0%	3%
Fc1ccc(-c2nn3cccc(F)c3c2-c2ccncc2)cc1 [GW475620]	46%	12%	5%	0%	14%	25%	3%	97.6%	16%	21%	0%
Fc1ccc(-c2nc3n(c2-c2ccncc2)CCS3)cc1 [GI98581]	5%	21%	0%	0%	5%	4%	0%	98.4%	14%	14%	0%
COc1ccc(Nc2nccc(NCCNC(=O)Nc3cc(C)ccc3C)n2)cc1 [GSK1379899]	0%	0%	0%	0%	4%	3%	0%	0%	0%	21%	0%
CS(=O)(=O)CCNCc1nc(-c2ccc3ncnc(Nc4ccc(OCc5ccccc5)c(Cl)c4)c3c2)cs1.Cl [GW582764]	0%	40%	7%	0%	30%	5%	0%	0%	0%	37%	0%
COC(=O)c1cccc(NC(=O)NC2CCN(c3ccnc(Nc4ccc(OC)cc4)n3)C2)c1 (stereo not drawn) [GSK1379746]	0%	8%	13%	0%	22%	0%	0%	3%	0%	6%	0%
O=c1cc(N2CCOCC2)nc2n(Cc3cccc(Cl)c3Cl)c3ccccc3n12 [GSK2299009]	0%	29%	17%	21%	3%	5%	0%	12%	1%	16%	30%
Cc1ccccc1-c1cc(-c2c[nH]nc2-c2ccccn2)ccn1 [GW680061]	0%	13%	15%	3%	14%	0%	0%	85%	0%	28%	0%
COC(=O)C(NC(=O)NC1CCN(c2ccnc(Nc3ccc(F)cc3)n2)C1)c1ccccc1 (stereo not drawn) [GSK1379712]	0%	0%	0%	14%	32%	0%	4%	12%	0%	37%	23%

Structure (SMILES)	%Inh (YANK2)	%Inh (YANK3)	%Inh (YES)	%Inh (YSK1)	%Inh (YSK4)	%Inh (ZAK)	%Inh (ZAP70)	%Inh (p38-alpha)	%Inh (p38-beta)	%Inh (p38-delta)	%Inh (p38-gamma)
COc1ccc2cc(-c3nc(-c4ccccc4C(C)C)[nH]c3-c3ccncc3)ccc2c1 [SB-660566]	62%	53%	25%	31%	45%	31%	0%	3%	2%	44%	0%
O=C(Nc1n[nH]c2nc(-c3cccs3)c(Br)cc12)C1CCCC1 [SB-743341]	15%	65%	0%	0%	0%	19%	0%	13%	24%	24%	13%
Cc1nccc(-c2c(-c3ccc(F)cc3)ncn2CCCN2CCOCC2)n1.Cl [SB-282975]	0%	5%	18%	0%	22%	28%	25%	61%	26%	0%	26%
Cc1cccc2c(-c3ccncn3)c(-c3ccc(F)cc3)nn12 [GW515532]	41%	18%	0%	8%	16%	9%	20%	91.6%	1%	15%	20%
Fc1ccc(-c2nc[nH]c2-c2ccncc2)cc1 [SB-217360]	28%	0%	0%	0%	22%	0%	0%	97.9%	21%	0%	39%
Cn1cncc1C(=O)NC1CCN(c2ccnc(Nc3ccc(F)cc3)n2)C1 (stereo not drawn) [GSK1379717]	4%	0%	12%	0%	38%	100%	43%	0%	0%	5%	0%
CC(=O)c1cccc(NC(=O)NC2CCN(c3ccnc(Nc4ccc(F)cc4)n3)C2)c1 (stereo not drawn) [GSK1379710]	0%	6%	0%	0%	20%	9%	0%	30%	0%	14%	3%
Cc1c(Cn2c3ccccc3n3c(=O)cc(N4CCOCC4)nc23)cccc1C(F)(F)F [GSK2306394]	0%	13%	6%	0%	7%	1%	0%	22%	0%	17%	0%
COc1ccc(Nc2nccc(N3CCC(NC(=O)C(C)c4ccc(Cl)cc4)CC3)n2)cc1 (stereo not drawn) [GSK1379812]	2%	1%	0%	0%	0%	0%	0%	1%	0%	27%	2%
CNc1cc(-c2ccc3c(N)n[nH]c3c2)nc(N)n1 [GSK2224810]	8%	0%	0%	6%	58%	0%	0%	23%	0%	38%	0%
COC(=O)c1cccc(NC(=O)NC2CCN(c3ccnc(Nc4ccc(F)cc4)n3)C2)c1 (stereo not drawn) [GSK1379725]	0%	0%	8%	0%	8%	2%	0%	0%	0%	51%	0%
Cl.Cl.Cl.N#Cc1ccc(CCNc2nccc(-c3cccc(CN4CCNCC4)c3)n2)cc1 [GSK2137462]	0%	3%	6%	0%	10%	10%	0%	0%	0%	49%	27%
COc1ccc(CSc2nnc(-c3ccc4c(c3)CCO4)o2)cc1	0%	0%	0%	0%	0%	0%	0%	0%	0%	23%	0%
CCn1c(-c2ccccc2)nc2cnccc21 [SB-733416]	0%	32%	4%	0%	0%	7%	0%	0%	0%	56%	0%
O=c1cc(N2CCOCC2)nc2n(Cc3ccccc3F)ccn12 [GSK2297428]	0%	0%	0%	0%	33%	0%	0%	5%	0%	26%	0%
CCc1ccc(-c2ccc3c(c2)-c2n[nH]cc2S(=O)(=O)N3C)cc1	0%	0%	0%	0%	0%	5%	3%	0%	0%	0%	0%
